Laboratory results published in PubChem BioAssay (EPA / NIEHS).
Results filed as inconclusive are left out. Active and inactive are the calls of the source. How the source made its calls, unless noted: active means hit-call score of the fitted dose curve at least 0.9, where 1 is the maximum; inactive means score below 0.9.

Key:
[1] = ACEA_ER_80hr: ACEA Biosciences xCELLigence Real-Time Cell Analysis on Estrogen Receptor Agonism for Proliferation (AID 2282667; active means hit-call score of the fitted dose curve at least 0.9, where 1 is the maximum); conditions: T47D proliferation, impedance (xCELLigence), 80 h
In short: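 Real-time impedance growth kinetics of human T-47D breast cells read 80 h after dosing, gain-of-signal fitted relative to DMSO. Compounds: 1:4 serial series, top final concentration 100 uM, n = 2.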

[2] = APR_HepG2_CellCycleArrest_24hr: Apredica 24-hour HepG2 Assay for Cell Cycle Arrest (AID 2282905); conditions: imaging, actives raise or lower the signal;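 further: cell cycle arrest scored as ratio of 2N to 4N nuclear DNA content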
In short: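 Step one: dose HepG2 with test compounds, 0.39–200 uM, 0.5% DMSO, 24 hr. Step two: fix, permeabilize, stain nuclei with Hoechst 33342. Step three: image six fields per well at 20x, quantify DNA content, fit bidirectionally relative to DMSO.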

[3] = APR_HepG2_NuclearSize_24hr: Apredica 24-hour HepG2 Assay for Nuclear Size (AID 2282907); conditions: high-content imaging, actives raise or lower the signal
In short: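 After fixation and permeabilization, 24-hr-treated HepG2 cells were stained with Hoechst 33342 and imaged on an ArrayScan (20x). Doses spanned 0.39–200 uM in duplicate. Nuclear diameter changes in either direction were fitted relative to 0.5% DMSO controls.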

[4] = APR_HepG2_CellLoss_24hr: Apredica 24-hour HepG2 Assay for Cell Loss (AID 2282908); conditions: high-content imaging;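 on AC50: fit in both directions so a hit may be cell loss or gain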
In short: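 Duplicate wells received compound at ten concentrations (0.39–200 uM; final DMSO 0.5% v/v). After fixation with formaldehyde, nuclei stained with Hoechst 33342 were imaged at 20x. Loss or gain of cell count was fitted relative to DMSO controls.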

[5] = APR_HepG2_MicrotubuleCSK_24hr: Apredica 24-hour HepG2 Assay for Microtubule CSK Stabilty (AID 2282909); conditions: HepG2 microtubule cytoskeleton imaging, actives raise or lower the signal
In short: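 Microtubule stability is scored from tubulin immunofluorescence in fixed HepG2 cells imaged at 20x. Cells receive ten compound concentrations up to 200 uM for 24 h; taxol and DMSO serve as positive and negative controls.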

[6] = APR_HepG2_MitoticArrest_24hr: Apredica 24-hour HepG2 Assay for Mitotic Arrest (AID 2282910); conditions: high-content imaging, actives raise or lower the signal
In short: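 Treatment lasted 24 hr in the human HepG2 line at 0.39–200 uM, solvent held at 0.5% DMSO. Fixed cells were stained with Hoechst 33342 and anti-phospho-histone H3, imaged at 20x, and analysed by gain- or loss-of-signal fitting against DMSO.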

[7] = APR_HepG2_MitoMembPot_24hr: Apredica 24-hour HepG2 Assay for Mitochondrial Membrane Potential (AID 2282911); conditions: imaging, actives raise or lower the signal
In short: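 Mitochondrial membrane potential imaged via MitoTracker Red CMXRos (250 nM, 30 min pre-fixation) in fixed HepG2 cells with Hoechst nuclear identification. Ten concentrations 0.39–200 uM, 24 h treatment, 0.5% DMSO; CCCP as positive control.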

[8] = APR_HepG2_MitoMass_24hr: Apredica 24-hour HepG2 Assay for Mitochondrial Mass (AID 2282912); conditions: high-content imaging, actives raise or lower the signal
In short: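 Readout: fluorescence of MitoTracker Red CMXRos (250 nM, added 30 min pre-fixation) in fixed HepG2 cells imaged by HCS. Exposure lasted 24 hr at 0.39–200 uM; increases and decreases were both fitted relative to DMSO.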

[9] = APR_HepG2_p53Act_24hr: Apredica 24-hour HepG2 Assay for p53 Activation (AID 2282913); conditions: high-content imaging, actives raise or lower the signal;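 further: p53 protein immunofluorescence averaged per cell in HepG2 with Hoechst nuclei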
In short: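 Fluorescence imaging of formaldehyde-fixed HepG2 cells labelled for p53 and with Hoechst, 24 h after dosing (0.39–200 uM, duplicate wells, 0.5% v/v DMSO). Signal fitted in both directions relative to DMSO.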

[10] = APR_HepG2_CellCycleArrest_72hr: Apredica 72-hour HepG2 Assay for Cell Cycle Arrest (AID 2282914); conditions: high-content imaging, actives raise or lower the signal
In short: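 Read-out: nuclear DNA content from Hoechst 33342 high-content imaging (20x, six fields/well) after 3.7% formaldehyde fixation, fitted bidirectionally against DMSO. Treatment was 72 h in HepG2, ten concentrations 0.39–200 uM, duplicate, 0.5% DMSO.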

[11] = APR_HepG2_CellLoss_72hr: Apredica 72-hour HepG2 Assay for Cell Loss (AID 2282915); conditions: high-content imaging
In short: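 HepG2 cells were exposed for 72 hr to compounds at 0.39–200 uM (ten concentrations, duplicate) in 0.5% v/v final DMSO. Nuclei were stained with Hoechst 33342 after 3.7% formaldehyde fixation, imaged at 20x, and counted; fits bidirectional versus DMSO.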

[12] = APR_HepG2_P-H2AX_72hr: Apredica 72-hour HepG2 Assay for H2AX Phosphorylation (AID 2282916); conditions: imaging, actives raise or lower the signal;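 further: phospho-histone H2A.x immunostain intensity per cell marking DNA damage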
In short: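 Phospho-H2A.x imaging endpoint in HepG2 after 72 hr compound exposure (0.39–200 uM, duplicate wells). Activity derived by bidirectional curve fitting with DMSO as baseline.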

[13] = APR_HepG2_MitoMembPot_72hr: Apredica 72-hour HepG2 Assay for Mitochondrial Membrane Potential (AID 2282917); conditions: imaging, actives raise or lower the signal
In short: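 HepG2 cells exposed 72 h to compounds at 0.39–200 uM (0.5% v/v DMSO, duplicates); MitoTracker Red CMXRos 250 nM loaded 30 min before 3.7% formaldehyde fixation, imaged by HCS fluorescence. Bidirectional fit versus DMSO.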

[14] = APR_HepG2_MitoticArrest_72hr: Apredica 72-hour HepG2 Assay for Mitotic Arrest (AID 2282918); conditions: high-content imaging, actives raise or lower the signal
In short: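 High-content imaging of fixed human HepG2 cells after 72 h compound exposure (0.39–200 uM, duplicates, 0.5% DMSO); mitotic arrest scored from phospho-histone H3 and nuclear Hoechst staining relative to DMSO.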

[15] = APR_HepG2_MicrotubuleCSK_72hr: Apredica 72-hour HepG2 Assay for Microtubule CSK Stabilty (AID 2282919); conditions: HepG2 microtubule cytoskeleton, high-content imaging, actives raise or lower the signal
In short: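 Ten-point dosing (0.39–200 uM, 0.5% DMSO) of HepG2 for 72 hr, with taxol as the cytoskeletal positive control. The cells were formaldehyde-fixed and then stained with alpha-tubulin/Cy5 and Hoechst. Imaging at 20x used a −2 um Z offset for tubulin.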

[16] = APR_HepG2_P-H2AX_24hr: Apredica 24-hour HepG2 Assay for H2AX Phosphorylation (AID 2282920); conditions: high-content imaging, actives raise or lower the signal
In short: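 High-content imaging of phospho-histone H2A.x immunofluorescence, nuclei counterstained with Hoechst 33342, in fixed HepG2 cells. Compounds ran 0.39–200 uM in duplicate for 24 h, final DMSO 0.5%. Signal change fitted both directions against DMSO.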

[17] = APR_HepG2_StressKinase_72hr: Apredica 72-hour HepG2 Assay for Stress Kinase (AID 2282921); conditions: HepG2 stress kinase (phospho-c-Jun) imaging, actives raise or lower the signal
In short: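 Stress kinase signal reflects nuclear phospho-c-Jun staining in fixed, permeabilized cells exposed 72 h to compound at 0.39–200 uM; DMSO-normalized, fitted for increases or decreases.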

[18] = APR_HepG2_StressKinase_24hr: Apredica 24-hour HepG2 Assay for Stress Kinase (AID 2282922); conditions: HepG2 stress kinase (phospho-c-Jun) imaging, actives raise or lower the signal
In short: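 After 24 hr compound treatment (up to 200 uM, final DMSO 0.5% v/v), HepG2 cells are fixed and multiplex-labeled; phospho-c-Jun intensity is captured by high-content fluorescence imaging and analyzed relative to DMSO.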

[19] = APR_HepG2_p53Act_72hr: Apredica 72-hour HepG2 Assay for p53 Activation (AID 2282923); conditions: high-content imaging, actives raise or lower the signal;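 further: average cellular p53 protein immunofluorescence intensity in HepG2 cells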
In short: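 Fixed-cell p53 staining (sheep primary, Cy5 secondary) measured by fluorescence imaging following 72 hr treatment at 0.39–200 uM in 0.5% DMSO; DMSO served as negative control and baseline.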

[20] = APR_HepG2_MitoMass_72hr: Apredica 72-hour HepG2 Assay for Mitochondrial Mass (AID 2282924); conditions: high-content imaging, actives raise or lower the signal;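 further: MitoTracker Red CMXRos stain intensity per cell imaged as mitochondrial mass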
In short: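 Steps: treat HepG2 72 hr (0.39–200 uM, duplicate wells); load MitoTracker Red CMXRos, 250 nM, 30 min; fix with 3.7% formaldehyde, permeabilise with 0.5% Triton X-100; capture images, nuclei via Hoechst 33342; fit bidirectionally against DMSO.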

Measured: AC50

Oc1ccc2ccccc2c1N=Nc1ccccc1
active: [1] 6.47 µM | [4] 34 µM | [6] 27.1 µM | [7] 0.0816 µM | [10] 0.813 µM | [11] 0.606 µM | [12] 2.49 µM | [20] 0.0806 µM
inactive: [2] | [3] | [5] | [8] | [9] | [13] | [14] | [15] | [16] | [17] | [18] | [19]

O=[N+]([O-])C(CO)(CO)CO
active: [11] 107 µM | [12] 118 µM | [14] 105 µM | [17] 112 µM | [19] 119 µM
inactive: [1] | [2] | [3] | [4] | [5] | [6] | [7] | [8] | [9] | [10] | [13] | [15] | [16] | [18] | [20]

Cc1oc(-c2ccccc2)nc1CCOc1cccc2c1ccn2CCC(=O)O
inactive: [1] | [2] | [3] | [4] | [5] | [6] | [7] | [8] | [9] | [10] | [11] | [12] | [13] | [14] | [15] | [16] | [17] | [18] | [19] | [20]

Cc1cc(NC(=O)C(=O)O)cc(C)c1Oc1ccc(O)c2c1CCC2
inactive: [1] | [2] | [3] | [4] | [5] | [6] | [7] | [8] | [9] | [10] | [11] | [12] | [13] | [14] | [15] | [16] | [17] | [18] | [19] | [20]

C=CCOC(=O)c1ccccc1C(=O)OCC=C
inactive: [1] | [2] | [3] | [4] | [5] | [6] | [7] | [8] | [9] | [10] | [11] | [12] | [13] | [14] | [15] | [16] | [17] | [18] | [19] | [20]

Cc1ccccc1Cl
inactive: [1] | [2] | [3] | [4] | [5] | [6] | [7] | [8] | [9] | [10] | [11] | [12] | [14] | [15] | [16] | [17] | [18] | [19] | [20]

COc1cc(/C=C/C(=O)CC(=O)/C=C/c2ccc(O)c(OC)c2)ccc1O
inactive: [1] | [2] | [3] | [5] | [8] | [10] | [13]
active: [4] 38 µM | [6] 56.1 µM | [7] 48 µM | [9] 84.6 µM | [11] 9.56 µM | [12] 15.1 µM | [14] 22 µM | [15] 15.9 µM | [16] 76.1 µM | [17] 11.2 µM | [18] 47.9 µM | [19] 19.1 µM | [20] 22.2 µM

CC1(C)NC(=O)NC1=O
inactive: [1] | [2] | [3] | [4] | [5] | [6] | [7] | [8] | [9] | [10] | [11] | [12] | [13] | [14] | [15] | [16] | [17] | [18] | [19] | [20]

COc1cc(C=O)ccc1O
inactive: [1] | [2] | [3] | [4] | [5] | [6] | [7] | [8] | [9] | [10] | [11] | [12] | [14] | [15] | [16] | [17] | [18] | [19] | [20]

COc1cc(S(=O)(=O)O)c(C)cc1N=Nc1c(O)ccc2cc(S(=O)(=O)O)ccc12
inactive: [1] | [3] | [4] | [5] | [6] | [8] | [9] | [10] | [11] | [12] | [13] | [14] | [15] | [16] | [17] | [18] | [19] | [20]
active: [7] 100 µM

C1CCC(SSC2CCCCC2)CC1
active: [2] 72.3 µM | [4] 77.9 µM | [9] 88.4 µM | [10] 62 µM | [11] 97.4 µM | [16] 113 µM | [17] 108 µM | [19] 148 µM
inactive: [1] | [3] | [5] | [6] | [7] | [8] | [12] | [13] | [14] | [15] | [18] | [20]

CCCCOC(=O)CCCCCCCCC(=O)OCCCC
inactive: [1] | [2] | [3] | [4] | [5] | [6] | [7] | [8] | [9] | [10] | [11] | [12] | [13] | [14] | [15] | [16] | [17] | [18] | [19] | [20]

CC(=O)OCCOCCOCCOC(C)=O
inactive: [1] | [2] | [3] | [4] | [5] | [6] | [7] | [8] | [9] | [10] | [11] | [12] | [13] | [14] | [15] | [16] | [17] | [18] | [19] | [20]
